Measurements: the supplement of paper PMC10849652
The full data set covers some 8,800 targets. This sample favours those with a hit. About 0.5% of all pairs of compound and target were hits.

Assays:
Assay in all cases: log2 fold change, soluble protein after heating vs DMSO (PISA); higher = thermal stabilisation; K562 lysate, 10 uM; active = over 0.2 and 3.5 SD of the protein, either way, in both replicates (recomputed)
erlotinib = compound: C#Cc1cccc(Nc2ncnc3cc(OCCOC)c(OCCOC)cc23)c1 [erlotinib]
Summary of the method: (§1)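 A 30 min treatment with 10 μM compound was applied to crude K562 extract at 1 mg/mL protein in PBS pH 7.4 with 1 mM MgCl2. Heating for 3 min spanned 48°C-58°C, after which aliquots were pooled, adjusted to 0.5% NP-40 at 4°C and spun at 21,000xg for 90 min. TMTpro 16plex LC-MS/MS of the supernatant, with channel sums equalised, gave values recorded as log-two fold change in thermal stability against solvent controls, from duplicates.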

[1] = compound: C/C(=N\NC(=O)C1=CC(=CC=C1)S(=O)(=O)N2CCOCC2)/C3=C(C=CC(=C3)Cl)O
Summary of the method: as §1

[2] = compound: C1=CC(=CC=C1C2=NC3=C(N2)C=C(C=C3)C(=O)N)OC4=CC=C(C=C4)Cl
Summary of the method: as §1

[3] = compound: C1=CC2=C(C=CC(=C2)/C=C\3/C(=O)NC(=NCC4=CC=CS4)S3)N=C1
Summary of the method: as §1

[4] = compound: C1=CC2=NC=CN=C2C=C1/C=C/3\C(=O)NC(=O)S3
Summary of the method: as §1

[5] = compound: C1=CC=C(C=C1)C2=NC(=C(N2)C3=CC=NC=C3)C4=CC(=C(C=C4)Cl)O
Summary of the method: as §1

[6] = compound: C1=CC=C2C(=C1)C3=NNC4=CC=CC(=C43)C2=O
Summary of the method: as §1

[7] = compound: C1CCN(C1)C(=O)NC2=CC=CC(=C2)NC3=NC=C(C(=N3)NCCC4=CN=CN4)Br
Summary of the method: as §1

[8] = compound: C1CN(CCC1(CC2=CC=C(C=C2)Cl)N)C3=NC=NC4=C3C=CN4
Summary of the method: as §1

IRAK-1-4 Inhibitor I = compound: C1COCCN1CCN2C3=CC=CC=C3N=C2NC(=O)C4=CC(=CC=C4)[N+](=O)[O-] [IRAK-1-4 Inhibitor I]
Summary of the method: as §1

Measured: log2 fold change

COG3 (UniProt Q96JB2)
inactive: erlotinib 0.045 | [1] 0.053 | [2] -0.037 | [3] -0.049 | [4] -0.008 | [5] -0.022 | [6] -0.056 | [7] -0.02 | [8] -0.01 | IRAK-1-4 Inhibitor I 0.012

CNIH4 (UniProt Q9P003)
UniProt Q9P003, sequence (Q9P003 whole entry, looked up): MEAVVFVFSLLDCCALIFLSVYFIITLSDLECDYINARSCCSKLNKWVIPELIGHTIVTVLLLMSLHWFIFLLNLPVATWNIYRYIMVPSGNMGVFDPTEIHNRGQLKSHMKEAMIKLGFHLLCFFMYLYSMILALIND
inactive: erlotinib 0.049 | [1] -0.139 | [2] -0.06 | [3] 0.129 | [4] -0.071 | [5] -0.022 | [6] -0.162 | [7] 0.01 | [8] -0.131 | IRAK-1-4 Inhibitor I -0.078

CTPS1 (UniProt P17812)
UniProt P17812, sequence (P17812 whole entry, looked up): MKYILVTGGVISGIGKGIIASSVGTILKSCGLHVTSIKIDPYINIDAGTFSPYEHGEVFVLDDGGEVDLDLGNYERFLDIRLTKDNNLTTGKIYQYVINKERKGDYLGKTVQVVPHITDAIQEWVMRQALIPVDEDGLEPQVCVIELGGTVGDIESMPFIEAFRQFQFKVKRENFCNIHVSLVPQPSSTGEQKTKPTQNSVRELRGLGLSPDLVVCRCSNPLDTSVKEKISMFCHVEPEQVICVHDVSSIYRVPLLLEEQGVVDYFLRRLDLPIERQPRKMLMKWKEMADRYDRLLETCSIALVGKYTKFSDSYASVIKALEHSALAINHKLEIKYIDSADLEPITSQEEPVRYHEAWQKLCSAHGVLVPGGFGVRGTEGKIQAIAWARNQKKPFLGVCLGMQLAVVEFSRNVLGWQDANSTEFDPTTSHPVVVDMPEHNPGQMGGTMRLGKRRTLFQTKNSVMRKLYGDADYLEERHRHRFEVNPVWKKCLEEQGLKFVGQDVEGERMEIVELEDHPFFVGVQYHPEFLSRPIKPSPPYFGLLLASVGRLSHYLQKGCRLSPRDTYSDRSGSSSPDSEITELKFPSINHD
inactive: erlotinib -0.002 | [1] 0.011 | [2] -0.027 | [3] -0.009 | [4] 0.005 | [5] -0.013 | [6] -0.011 | [7] -0.007 | [8] -0.007 | IRAK-1-4 Inhibitor I -0.001

DDX39A (UniProt O00148)
UniProt O00148, sequence (O00148 whole entry, looked up): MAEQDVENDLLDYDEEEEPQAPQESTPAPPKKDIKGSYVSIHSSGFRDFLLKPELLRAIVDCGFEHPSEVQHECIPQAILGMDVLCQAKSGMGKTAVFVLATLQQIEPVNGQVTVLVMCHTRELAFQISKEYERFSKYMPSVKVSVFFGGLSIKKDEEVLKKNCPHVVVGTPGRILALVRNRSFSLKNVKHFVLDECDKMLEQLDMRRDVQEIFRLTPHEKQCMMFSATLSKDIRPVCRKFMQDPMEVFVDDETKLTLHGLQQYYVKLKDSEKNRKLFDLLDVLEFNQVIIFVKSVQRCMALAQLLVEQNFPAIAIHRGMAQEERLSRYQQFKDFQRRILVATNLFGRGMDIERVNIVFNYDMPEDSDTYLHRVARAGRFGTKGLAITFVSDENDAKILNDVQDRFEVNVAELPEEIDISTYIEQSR
inactive: erlotinib 0.023 | [1] -0.095 | [2] -0.045 | [3] -0.001 | [4] -0.003 | [5] 0.008 | [6] -0.026 | [7] -0.02 | [8] 0.009 | IRAK-1-4 Inhibitor I 0.014

DIAPH1 (UniProt H9KV28)
inactive: erlotinib -0.1 | [1] -0.013 | [2] -0.053 | [3] 0.005 | [4] -0.04 | [5] -0.164 | [6] -0.024 | [7] 0.031 | [8] -0.037 | IRAK-1-4 Inhibitor I 0.034

DES (UniProt P17661)
UniProt P17661, sequence (P17661 whole entry, looked up): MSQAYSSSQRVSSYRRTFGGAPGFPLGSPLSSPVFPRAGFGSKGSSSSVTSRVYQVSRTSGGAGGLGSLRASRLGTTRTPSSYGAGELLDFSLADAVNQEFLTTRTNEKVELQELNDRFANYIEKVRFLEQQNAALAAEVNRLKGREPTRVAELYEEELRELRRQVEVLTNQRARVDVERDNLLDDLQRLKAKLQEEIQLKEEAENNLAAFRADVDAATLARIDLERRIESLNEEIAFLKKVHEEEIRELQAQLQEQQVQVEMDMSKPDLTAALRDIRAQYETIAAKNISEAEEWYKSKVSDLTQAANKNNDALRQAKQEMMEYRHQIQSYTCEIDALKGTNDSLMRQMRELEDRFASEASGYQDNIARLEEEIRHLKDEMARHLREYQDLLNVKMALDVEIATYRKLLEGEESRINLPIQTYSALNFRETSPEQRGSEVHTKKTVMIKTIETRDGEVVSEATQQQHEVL
inactive: erlotinib 0.014 | [1] 0.012 | [2] 0.023 | [3] -0.074 | [4] -0.016 | [5] -0.026 | [6] -0.018 | [7] 0.048 | [8] 0.1 | IRAK-1-4 Inhibitor I 0.09

CUX1 isoform 3 (UniProt P39880)
inactive: erlotinib -0.015 | [1] -0.017 | [2] -0.007 | [3] 0.03 | [4] -0.049 | [5] -0.039 | [6] 0.003 | [7] -0.004 | [8] 0.07 | IRAK-1-4 Inhibitor I 0.014

CHORDC1 (UniProt Q9UHD1)
inactive: erlotinib 0.015 | [1] 0.007 | [2] 0.017 | [3] 0.001 | [4] 0.004 | [5] 0.002 | [6] 0.005 | [7] -0.007 | [8] 0.015 | IRAK-1-4 Inhibitor I -0.016

DDX20 (UniProt Q9UHI6)
UniProt Q9UHI6, sequence (Q9UHI6 whole entry, looked up): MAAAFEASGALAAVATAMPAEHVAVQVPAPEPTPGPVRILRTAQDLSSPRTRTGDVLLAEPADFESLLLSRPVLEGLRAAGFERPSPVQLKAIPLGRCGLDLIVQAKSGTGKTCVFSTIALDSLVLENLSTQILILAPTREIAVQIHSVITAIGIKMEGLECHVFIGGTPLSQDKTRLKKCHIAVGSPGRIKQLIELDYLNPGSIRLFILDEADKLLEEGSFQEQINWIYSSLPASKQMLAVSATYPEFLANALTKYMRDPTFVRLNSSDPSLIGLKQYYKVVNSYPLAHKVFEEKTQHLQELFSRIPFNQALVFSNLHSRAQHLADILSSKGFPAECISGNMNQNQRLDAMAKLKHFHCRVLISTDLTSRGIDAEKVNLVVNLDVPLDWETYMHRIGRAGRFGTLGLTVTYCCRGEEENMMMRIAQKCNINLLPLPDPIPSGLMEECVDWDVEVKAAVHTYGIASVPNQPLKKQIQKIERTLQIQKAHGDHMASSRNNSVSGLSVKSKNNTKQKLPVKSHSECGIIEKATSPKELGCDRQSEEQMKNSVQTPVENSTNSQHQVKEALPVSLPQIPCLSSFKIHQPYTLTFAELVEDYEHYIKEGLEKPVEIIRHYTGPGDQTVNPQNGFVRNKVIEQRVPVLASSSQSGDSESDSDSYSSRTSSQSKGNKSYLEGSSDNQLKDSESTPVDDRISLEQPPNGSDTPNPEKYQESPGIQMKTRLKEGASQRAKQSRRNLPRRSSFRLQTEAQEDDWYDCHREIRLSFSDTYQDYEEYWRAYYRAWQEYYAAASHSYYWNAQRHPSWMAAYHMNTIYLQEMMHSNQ
inactive: erlotinib 0.021 | [1] 0.048 | [2] -0.054 | [3] -0.029 | [4] -0.005 | [5] 0.007 | [6] 0.022 | [7] 0.032 | [8] 0.042 | IRAK-1-4 Inhibitor I -0.015

COG4 (UniProt Q9H9E3)
inactive: erlotinib 0.029 | [1] -0.015 | [2] -0.05 | [3] -0.015 | [4] -0.018 | [5] 0.008 | [6] -0.057 | [7] 0.011 | [8] 0.039 | IRAK-1-4 Inhibitor I 0.009

DIAPH1 (UniProt O60610)
UniProt O60610, sequence (O60610 whole entry, looked up): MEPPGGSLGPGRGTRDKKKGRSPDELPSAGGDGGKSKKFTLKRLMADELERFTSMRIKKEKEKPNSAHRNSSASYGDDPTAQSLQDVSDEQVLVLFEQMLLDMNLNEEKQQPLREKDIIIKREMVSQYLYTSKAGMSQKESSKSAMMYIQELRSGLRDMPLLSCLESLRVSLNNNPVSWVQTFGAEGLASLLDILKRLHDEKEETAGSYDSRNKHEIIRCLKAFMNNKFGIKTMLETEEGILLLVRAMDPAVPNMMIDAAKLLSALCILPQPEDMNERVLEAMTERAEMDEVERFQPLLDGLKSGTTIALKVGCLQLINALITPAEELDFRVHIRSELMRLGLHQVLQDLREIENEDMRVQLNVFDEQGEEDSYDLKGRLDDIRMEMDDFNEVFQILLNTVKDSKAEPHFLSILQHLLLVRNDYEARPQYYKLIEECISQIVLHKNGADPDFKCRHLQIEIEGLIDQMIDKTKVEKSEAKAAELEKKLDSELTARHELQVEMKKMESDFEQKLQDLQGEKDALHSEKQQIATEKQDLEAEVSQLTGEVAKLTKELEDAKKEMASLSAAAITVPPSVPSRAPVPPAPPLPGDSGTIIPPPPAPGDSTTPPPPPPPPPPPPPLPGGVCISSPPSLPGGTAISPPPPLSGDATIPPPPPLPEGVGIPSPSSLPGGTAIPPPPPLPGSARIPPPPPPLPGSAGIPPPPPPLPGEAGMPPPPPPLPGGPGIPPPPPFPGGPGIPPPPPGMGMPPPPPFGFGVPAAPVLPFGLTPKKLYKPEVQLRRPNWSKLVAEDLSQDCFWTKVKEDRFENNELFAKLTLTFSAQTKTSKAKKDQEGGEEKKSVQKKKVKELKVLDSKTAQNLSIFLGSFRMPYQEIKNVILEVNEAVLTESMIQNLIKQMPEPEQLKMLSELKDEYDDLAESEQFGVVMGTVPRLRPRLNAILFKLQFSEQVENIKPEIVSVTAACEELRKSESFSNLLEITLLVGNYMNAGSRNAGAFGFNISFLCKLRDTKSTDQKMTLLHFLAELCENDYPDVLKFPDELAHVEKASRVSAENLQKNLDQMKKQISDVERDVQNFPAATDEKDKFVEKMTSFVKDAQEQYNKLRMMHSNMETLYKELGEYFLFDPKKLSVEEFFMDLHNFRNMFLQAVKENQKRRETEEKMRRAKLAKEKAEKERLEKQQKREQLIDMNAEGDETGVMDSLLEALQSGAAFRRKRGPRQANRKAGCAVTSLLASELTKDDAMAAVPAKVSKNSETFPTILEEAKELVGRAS
inactive: erlotinib -0.004 | [1] -0.006 | [2] 0.002 | [3] 0.007 | [4] -0.002 | [5] -0.001 | [6] -0.006 | [7] -0.01 | [8] -0.001 | IRAK-1-4 Inhibitor I -0.007

CKAP5 (UniProt Q14008)
inactive: erlotinib 0.018 | [1] 0.003 | [2] 0.005 | [3] -0.01 | [4] -0.009 | [5] 0.002 | [6] -0.055 | [7] -0.015 | [8] 0.004 | IRAK-1-4 Inhibitor I 0.001

DNAAF5 (UniProt Q86Y56)
UniProt Q86Y56, sequence (Q86Y56 whole entry, looked up): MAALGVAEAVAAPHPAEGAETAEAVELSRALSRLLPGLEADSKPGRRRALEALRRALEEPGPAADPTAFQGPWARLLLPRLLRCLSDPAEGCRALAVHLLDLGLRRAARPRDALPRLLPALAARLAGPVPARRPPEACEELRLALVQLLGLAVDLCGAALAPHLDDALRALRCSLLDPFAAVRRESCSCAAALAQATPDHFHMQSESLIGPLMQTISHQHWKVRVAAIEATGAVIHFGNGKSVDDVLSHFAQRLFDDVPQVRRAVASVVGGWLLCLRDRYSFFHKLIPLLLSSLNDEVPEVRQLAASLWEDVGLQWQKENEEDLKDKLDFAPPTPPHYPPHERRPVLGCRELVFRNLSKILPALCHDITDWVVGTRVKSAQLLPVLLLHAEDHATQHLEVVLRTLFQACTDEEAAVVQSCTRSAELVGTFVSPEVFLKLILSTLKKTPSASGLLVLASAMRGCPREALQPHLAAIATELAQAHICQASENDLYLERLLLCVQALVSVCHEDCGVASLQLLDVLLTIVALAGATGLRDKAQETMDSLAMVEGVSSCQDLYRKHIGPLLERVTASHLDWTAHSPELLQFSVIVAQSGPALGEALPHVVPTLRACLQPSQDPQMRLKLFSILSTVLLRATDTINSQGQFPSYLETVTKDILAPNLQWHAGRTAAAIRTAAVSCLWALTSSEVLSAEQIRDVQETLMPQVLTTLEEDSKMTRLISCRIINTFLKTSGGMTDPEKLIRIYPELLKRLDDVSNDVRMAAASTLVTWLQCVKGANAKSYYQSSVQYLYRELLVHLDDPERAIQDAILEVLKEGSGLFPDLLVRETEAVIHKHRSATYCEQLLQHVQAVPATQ
inactive: erlotinib -0.008 | [1] 0.041 | [2] -0.062 | [3] -0.057 | [4] 0.021 | [5] -0.016 | [6] -0.08 | [7] -0.003 | [8] 0.007 | IRAK-1-4 Inhibitor I -0.039

CSK (UniProt P41240)
UniProt P41240, sequence (P41240 whole entry, looked up): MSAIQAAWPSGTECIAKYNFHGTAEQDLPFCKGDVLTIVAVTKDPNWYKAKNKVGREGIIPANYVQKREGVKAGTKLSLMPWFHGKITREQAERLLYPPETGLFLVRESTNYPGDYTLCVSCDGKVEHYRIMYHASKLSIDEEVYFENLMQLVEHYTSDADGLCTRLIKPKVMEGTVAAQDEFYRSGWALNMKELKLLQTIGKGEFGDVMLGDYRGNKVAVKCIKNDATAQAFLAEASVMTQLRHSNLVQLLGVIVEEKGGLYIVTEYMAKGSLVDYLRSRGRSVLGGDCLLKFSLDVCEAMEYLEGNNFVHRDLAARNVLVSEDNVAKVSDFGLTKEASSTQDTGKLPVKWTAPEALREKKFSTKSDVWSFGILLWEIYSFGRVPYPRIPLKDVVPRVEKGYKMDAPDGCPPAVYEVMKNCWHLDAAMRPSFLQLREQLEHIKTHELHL
inactive: erlotinib 0.045 | [1] -0.025 | [2] -0.004 | [3] -0.028 | [4] -0.035 | [5] 0.031 | [6] 0.106 | [7] 0.107 | [8] 0.033 | IRAK-1-4 Inhibitor I 0.053

DNM2 (UniProt P50570)
inactive: erlotinib 0.045 | [1] -0.009 | [2] 0.049 | [3] 0.013 | [4] 0.029 | [5] 0.003 | [6] -0.049 | [7] -0.022 | [8] -0.008 | IRAK-1-4 Inhibitor I 0
